Values joined by “and” are separate entries in the source; they are usually repeats but may differ in a detail not shown here. Equal values may be shown once. Results filed as inconclusive are left out. A number with no mark means an inactive call. Active and inactive are the calls of the source. The call rests on the fitted dose curve; in most records, active means well fitted curve in the direction sought with a large enough effect; inconclusive means small, poorly fitted or top-dose-only effect, or another doubt; inactive means no such curve, though single readings can be large; an effect the other way counts as inactive or inconclusive.

The target of test [1] is Calcium and integrin-binding protein 1 (Homo sapiens) (UniProt Q99828). Description: Primary qHTS for Identification of Calcium Integrin Binding Protein 1 (CIB1) Competitor (AID 1508620).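 Further: GST tagged CIB1 binding a fluorescein labelled alphaIIb integrin peptide tracer; top concentration of the series differs between compounds.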 The method in brief:
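Fluorescence polarization competition: CIB1-GST (1 uM final) preincubated with compound 15 min at room temperature, then FITC-labeled alphaIIb peptide (100 nM final) added for another 15 min. Polarization read at Ex 480/Em 540.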

Test [2] is described as follows: Primary qHTS for inhibitors of nuclear receptor binding SET domain protein 2 (NSD2) in an isogenic RCH-ACV NSD2 p.E1099K mutant (9B) (AID 1645876; further: nearly all actives have a fitted effect of over 70% in size; further: potency means the concentration at half of the fitted maximal effect). (Quantitative high-throughput screening tests each substance at several concentrations.)
Test [3] can be described thus: Primary qHTS for inhibitors of nuclear receptor binding SET domain protein 2 (NSD2) in an RCH-ACV wild type WT cells (2C) (AID 1645877). Further: nearly all actives have a fitted effect of over 70% in size. Further: potency means the concentration at half of the fitted maximal effect.
On the % scale 0 is the no-effect control and ±100 the full control effect.

Sequence of Calcium and integrin-binding protein 1 (Homo sapiens) (Q99828 whole entry, looked up): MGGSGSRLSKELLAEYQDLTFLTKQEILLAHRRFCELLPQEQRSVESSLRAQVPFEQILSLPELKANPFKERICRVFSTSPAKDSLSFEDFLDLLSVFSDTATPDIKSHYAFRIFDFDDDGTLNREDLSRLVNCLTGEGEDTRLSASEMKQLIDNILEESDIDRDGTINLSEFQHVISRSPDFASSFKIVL

In the case of `CC(O)(C(=O)C1CC1(CO)COC1OC(CO)C(O)C(O)C1O)C1C(O)CC2C3CC=C4CC(O)CC(O)C4(C)C3C(O)CC21C` (stereo not given), the Potency entry in test [1] is “inactive”. Further, the Potency in test [2] is 0.342 µM (active); in test [3], 0.383 µM (active).

Regarding `C[C@H](Oc1cc(-c2cnn(C3CCNCC3)c2)cnc1N)c1c(Cl)ccc(F)c1Cl`, the Potency entry in test [1] is “inactive”. Further, the values for the Potency in test [2] and in test [3] were 11.5 µM (active) and 12.9 µM (active), respectively.

For `C=C1C(=O)O[C@H]2/C=C(/C)[C@@H](OC(C)=O)C/C=C(\C)C[C@@H](OC(=O)/C(=C/C)COC(=O)/C(=C/C)CO)[C@@H]12`, the Potency result in test [1] is “inactive”. Further, the Potency in test [2] is 1.78 µM (active); in test [3], 1.12 µM (active).

For `Cn1cc(-c2cnn3c(N)c(Br)c(C4CCCNC4)nc23)cn1` (stereo not given), the Potency result in test [1] was “inactive”. For the same compound, the values for the Potency in test [2] and in test [3] were 1.18 µM (active) and 1.05 µM (active), respectively.

On to `C=C1C(=O)OC2/C=C(\COC(C)=O)CC/C=C(\C=O)CC(OC(=O)C(C)CC)C12` (stereo not given), for which the Potency result in test [1] is “inactive”. Further, the figures for the Potency in test [2] and in test [3] were 3.17 µM (active) and 2 µM (active), respectively.

For the compound `Cc1cn(CCN2CCN(c3ccccc3-c3cc(C#N)cc(C(=O)NCCCN4CCCC4)c3)CC2)c2ccccc12`, the Potency entry in test [1] was “inactive”. In addition, the Potency in test [2] is 6.49 µM (active) and 6.61 µM (active); in test [3] it was 5.78 µM (active) and 6.61 µM (active).

For `C=C1/C(=C/C=C2\CCC[C@]3(C)[C@@H]([C@H](C)CC[C@@H](O)C(C)(C)O)CC[C@@H]23)C[C@@H](O)C[C@@H]1O`, the Potency entry in test [1] is “inactive”. For the same compound, the Potency is 18.3 µM (active) in test [2] and 10.3 µM (active) in test [3].

For the compound `O=C1Cc2c([nH]c3ccc(Br)cc23)-c2ncccc2N1`, the Potency entry in test [1] is “inactive”. Moreover, the Potency is 2.9 µM (active) in test [2] and 2.58 µM (active) in test [3].

Take `CCC(C)C1NC(=O)C(Cc2ccccc2)NC(=O)C(CCCCCC(=O)C(O)CO)NC(=O)C2CCCCN2C1=O` (stereo not given): in test [1], the Potency result was “inactive”. Besides, the Potency in test [2] is 6.08 µM (active); in test [3] it was 2.16 µM (active).

As for `C=C1[C@H]2CC[C@H](C(=O)O)[C@@]23CC[C@H](C3)C1(C)C`, the Potency entry in test [1], in test [2] and in test [3] was “inactive” each time.

In the case of `O=C(NO)c1ccc(CC(=O)N(CCO)c2ccccc2)cc1`, in test [1], the Potency result was “inactive”. Also, the Potency in test [2] was 16.3 µM (active); in test [3], 14.5 µM (active).

For `COc1cccc(NCCC2(c3ccccc3)CC(C)(C)OC(C)(C)C2)c1`, the Potency entry in test [1], in test [2] and in test [3] was “inactive” each time.

As for `CCC(C)C(=O)O[C@H]1[C@@H](OC(=O)c2ccoc2)C[C@](C)(O)[C@]23OC(C)(C)[C@H](C[C@H](OC(=O)c4ccoc4)[C@]12COC(C)=O)[C@H]3OC(C)=O` (stereo not given in full), the Potency result in test [1], in test [2] and in test [3] was “inactive” throughout.

For the compound `C=C1C(=O)O[C@@H]2[C@H]1CC(=O)[C@H](C)[C@@](O)(C(=O)/C=C/C)[C@H]2OC(=O)C(C)CC` (stereo not given in full), the Potency entry in test [1] is “inactive”. In addition, the Potency is 1.27 µM (active) in test [2] and 0.45 µM (active) in test [3].

Regarding `CC(C)NC(=O)N1CC[C@H](N=C2Nc3cc(F)ccc3N(CC(F)F)c3ccc(Cl)cc32)C1`, in test [1], the Potency entry is “inactive”. Moreover, the activity change, negative = viability loss in test [2] was -17% [at 9.23 µM]. Besides, the activity change, negative = cell killing in test [3] was 1.84% [at 9.23 µM].

Consider `CCC(CC)(NC(=O)C(C)C)C(=O)N[C@@H](CCCN=C(N)N)C(=O)NC1(C(=O)NC(c2ccc(F)cc2)c2ccc(F)cc2)CCCC1`, for which the Potency entry in test [1], in test [2] and in test [3] was “inactive” in each case.

`CC[C@H]1OC(=O)[C@H](C)[C@@H](O[C@H]2C[C@@](C)(OC)[C@@H](O)[C@H](C)O2)[C@H](C)[C@@H](O[C@H]2O[C@H](C)C[C@H](N(C)C)[C@H]2O)[C@](C)(O)C[C@@H](C)C(=O)[C@H](C)[C@@H](O)[C@]1(C)O`: the Potency result in test [1], in test [2] and in test [3] was “inactive” each time.

As for `CC1(C)CC[C@]2(C(=O)O[C@@H]3O[C@H](CO)[C@@H](O)[C@H](O)[C@H]3O)CC[C@]3(C)C(=CCC4[C@@]5(C)CC[C@H](O[C@@H]6O[C@H](C(=O)O)[C@H](O)[C@H](O)[C@H]6O)C(C)(C)C5CC[C@]43C)[C@@H]2C1` (stereo not given in full), the Potency result in test [1] was “inactive”. The values for the Potency in test [2] and in test [3] were 6.08 µM (active) and 5.41 µM (active), respectively.

As to `COc1ccc([C@H]2OC[C@H]3O[C@@H](O[C@H]4[C@@H]2NC[C@@H]4O)[C@H](O)[C@H]3O)cc1`, the Potency entry in test [1] is “inactive”. Besides, the Potency in test [2] was 0.8 µM (active); in test [3] it was 1.27 µM (active).

Consider `C/C=C(\C)C(=O)O[C@H]1C=CC(=O)O[C@H]1/C=C/[C@@H](O)[C@H](C)O`, for which the Potency result in test [1] is “inactive”. In addition, the Potency in test [2] was 16.3 µM (active); in test [3], 5.78 µM (active).

Consider `C[C@H]1CC[C@@]2(OC1)O[C@H]1CC3[C@@H]4CC[C@@H]5C[C@@H](O[C@@H]6O[C@H](CO)[C@@H](O[C@@H]7O[C@@H](C)[C@H](O)[C@@H](O)[C@H]7O)[C@H](O)[C@H]6O[C@@H]6O[C@H](CO)[C@@H](O)[C@H](O)[C@H]6O)CC[C@]5(C)C4CC[C@]3(C)[C@H]1[C@@H]2C` (stereo not given in full), for which the Potency entry in test [1] is “inactive”. Besides, the Potency in test [2] and in test [3] was 3.88 µM (active) each time.

Consider `C=C1C(=O)O[C@@H]2C[C@H](C)[C@@H]3CC(=O)C(C)=C3C[C@H]12`, for which the Potency result in test [1] is “inactive”. Also, the values for the Potency in test [2] and in test [3] were 4.59 µM (active) and 2.58 µM (active), respectively.

As to `Nc1nc(NC2CC2)cc(-c2cccc(Cl)c2Cl)n1`, the Potency entry in test [1] was “inactive”. Moreover, the Potency in test [2] is 4.59 µM (active); in test [3] it was 2.58 µM (active).

As for `NS(=O)(=O)c1ccc(NC(=O)Nc2ccc(F)cc2)cc1`, the Potency entry in test [1], in test [2] and in test [3] was “inactive” in each case.

In the case of `C=C1C(=O)O[C@@H]2[C@H]1CC[C@H](C)C(CCC(=O)O)C2(C)O` (stereo not given in full), in test [1], the Potency entry is “inactive”. Also, the Potency in test [2] is 18.3 µM (active); in test [3] it was 12.9 µM (active).
